Bioassay records (PubChem)
Pf Dd2 growth: qHTS Primary assay for Inhibitors of Plasmodium falciparum Dd2 growth in vitro. P. falciparum Dd2 growth, SYBR Green, 72 h. Potency, µM (highest dose often 28.9 µM), hits mostly inhibitors. 120,000 compounds, 4.3% hits. AID 1347417, 2020; active = well fitted inhibition curve with a large enough effect; note: nearly all actives have a fitted effect of over 65% in size
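Infected erythrocytes (Dd2, 0.3% parasitemia, 2.5% hematocrit final) are added to compound in RPMI-1640/Albumax II medium, grown 72 h at 37C in low oxygen, then lysed with saponin/Triton-X containing SYBR Green and read by fluorescence.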
A number is an active result; - = inactive; [ ] = dose if it differs, or a comment. This is one part of a sample in which hits are shown more often than they occur.

SMILES	Pf Dd2 growth
CC1=C[C@@H](CNC(=O)COCC(=O)O)[C@H](C(C)C)C[C@H]1CC(=O)N1CCCC1	-
COc1cccc(C(=O)N2CCC3(CC2)NC(=O)N(Cc2ccccc2)C3=O)c1OC	8.9µM
COc1ccc(OCc2nc(C(=O)N3CCCC(C(C)(C)O)C3)co2)cc1 (stereo unspecified)	-
Cc1cccc(C(=O)N2C(C(=O)NCC(C)C)COC23CCN(C(=O)c2ccccc2C)CC3)c1 (stereo unspecified)	-
CCC1Oc2ccc(NC(=O)c3ccccc3F)cc2CN(Cc2ccc3c(c2)OCO3)C1=O (stereo unspecified)	-
C=CCC(=O)N1CCOC(CCCC(C)C)C1 (stereo unspecified)	-
CCS(=O)(=O)Nc1ccc(C2(C(=O)NCc3ccccc3F)CCCCC2)cc1	-
Cc1ccc(C)c(NC(=O)c2nc(S(C)(=O)=O)ncc2N(Cc2ccc(C(C)(C)C)cc2)Cc2ccco2)c1	2.51µM
COc1cccc(CC(=O)N2CCC([C@H]3[C@@H](OC)C(=O)N3C(C)C)CC2)c1	-
CC(C)CNC(=O)N1CCC2(CC1)CC(C(=O)N1CCOCC1)N(C)C2 (stereo unspecified)	-
Cc1ccc(NC(=O)Nc2cc3c(cc2N2CCCCC2)n(C)c(=O)n3C)cc1Cl	-
CC1=C[C@@H](CO)[C@H](C(C)C)C[C@H]1Cc1nnc(Cc2c[nH]c3ccccc23)o1	-
O=C(O)c1nn(CC2CC2)c2c1CN(C(=O)c1nccc3ccccc13)CC2	-
CN1C(=O)C2(Cc3ccccc31)CN(C(=O)c1ccc(Cl)cc1)C2	-
COc1cc(C(=O)Nc2nonc2-c2ccc(C)c(C)c2)cc(OC)c1OC	-
CN(C)c1cccc(-c2cnc3[nH]cc(CC(=O)NCc4cccnc4)c3c2)c1	8.9µM
Cn1cc(CNC(=O)C[C@@H]2C[C@H]3O[C@H](CNCc4ccccc4OC(F)(F)F)[C@@H](O)[C@H]3O2)cn1	-
O=C(c1cccc(C(F)(F)F)c1)N1CCC(c2nn(-c3ccc(Cl)cc3)c(=O)[nH]2)CC1	-
O=C(C[C@@H]1C[C@H]2O[C@H](CNC3CCCC3)[C@@H](O)[C@H]2O1)N1CCOCC1	-
O=C(CCc1ccnc(N2CCCC2)c1)NCc1ccc(F)c(Cl)c1	3.2µM
CCOC(=O)c1cnn(-c2ccc(OC)cc2)c1C1CCN(C(=O)OC(C)(C)C)CC1	7.9µM
COc1ccccc1Cn1cc(C(=O)c2ccc(F)cc2)c(=O)c2cc3c(cc21)OCO3	-
CCOc1cc(CN2CCOc3ccc(C(=O)NCc4ccccc4F)cc3C2)ccc1O	-
O=C(C1CCC1)N1CCC(N(C(=O)C2CC2)C2CCOCC2)CC1	-
CSc1cccc(NC(=O)CCn2ccn3nc4c(c3c2=O)CCCC4)c1	-
SMILES	Pf Dd2 growth
Cc1ccc(C2NC(=O)N(CC(=O)Nc3ccc4c(c3)OCO4)C3=C2C(=O)OC3)cc1 (stereo unspecified)	-
Cc1cc(CN2CCC(n3cc[nH]c3=O)CC2)no1	-
COc1ccc([S+](=O)([O-])c2nnn3c2nc(NC2CC2)c2ccccc23)cc1	-
CC(=O)N[C@H]1CN(S(=O)(=O)c2ccc(C)c(F)c2)C[C@@H]1C(C)C	-
COC[C@H]1CCCN1Cc1nc(C2(O)CCN(C)CC2)cs1	-
Cc1c(C(=O)N2CCC3(CC2)CC(C(=O)O)N(C)C3)c[nH]c(=O)c1C#N (stereo unspecified)	-
Cc1cc(C[C@@H]2COC[C@@H]2NC(=O)CCc2n[nH]c(C)n2)on1	-
CCCC(O)c1nc2ccccc2n1CCCOc1ccc(Cl)cc1 (stereo unspecified)	5µM
Cc1ccc(CCN2CCCCC23Cc2ccccc2CN([S+](C)(=O)[O-])C3)cc1 (stereo unspecified)	10µM
COc1ccc(C(=O)N2CC[C@H](c3nnc(-c4ccccc4)o3)C2)cc1	-
CO[C@H]1C(=O)N(C2CCN(C(=O)c3cnccc3C)CC2)[C@H]1c1ccncc1	-
Cc1cnc(-c2cccnc2)n1C1CCCN(C(=O)C2CC2)C1 (stereo unspecified)	-
Cc1cccc(Nc2nc(Nc3cccc(C)c3)nc(N3CCOCC3)n2)c1	11µM
CN(C)c1nc2c(c(=O)[nH]1)CCN(Cc1ccc(F)cc1Cl)CC2	1µM
COc1ccc(N2CC(C(=O)NCc3ccc(C(F)(F)F)cc3)NC2=O)cc1 (stereo unspecified)	-
Cc1ccc(-c2nc(CNC(=O)C3(N)CC3)[nH]c2-c2ccccn2)cc1	-
O=C(CN1CC2CC(C1)[C@H]1CCCC(=O)N1C2)N1CCCCCC1 (stereo partly specified)	-
Cc1ccc(C(=O)N2CCC(c3nn(Cc4ccccc4)c(=O)[nH]3)CC2)cc1	-
COc1nccc(N2CCC(CC(=O)N3CCN(C4CCCCC4)CC3)CC2)n1	-
CC(C)NC(=O)c1ccc(-c2nnc3ccc(NC(=O)C4CCC4)cn23)cc1	3.98µM
COc1ccc(-c2cn3c(n2)CO[C@@H](CNC2CCCC2)C3)cc1	-
COCCN[C@H]1[C@@H]2OC[C@@H](O2)[C@@H](NCc2ccc(-c3ccccc3)cc2)[C@@H]1O	10µM
O=C(NCC(c1cccnc1)N1CCOCC1)C(=O)Nc1ccc(F)cc1 (stereo unspecified)	-
CC(C)(C)c1noc(-c2nnn3c2COC(c2ccc(F)cc2)C3)n1 (stereo unspecified)	-
CC(c1cccs1)N(C)Cc1cccc2ccccc12 (stereo unspecified)	13µM
SMILES	Pf Dd2 growth
COC(=O)NC(C)C(=O)N1Cc2cnc(Cc3ccc(OC)cc3)nc2C1 (stereo unspecified)	-
COc1cccc(COC2CN(CC(C)C)C(=O)CN(C(=O)c3csc(C(C)=O)c3)C2)c1 (stereo unspecified)	-
Brc1ccc(-c2nc3ccccn3c2Nc2ccc3c(c2)OCCO3)o1	13µM
CC(C)CCN1CC2(CCCN(C(=O)CN3C(=O)CN(C)C3=O)C2)CCC1=O (stereo unspecified)	-
CCc1nc2c(c(-c3ccc(O)cc3)n1)CN(Cc1ccc(OC)cc1)CC2	-
Cc1c(-c2ccccc2)c(=O)oc2ccc(OC(=O)N3CCOCC3)cc12	-
CC(=O)c1sc2c(c1C)c(=O)n(-c1ccc(Cl)cc1)c(=O)n2Cc1cc(=O)n2cc(Cl)ccc2n1	1.3µM
c1cc2nc(C3CCCCN3)[nH]c2cn1 (stereo unspecified)	-
O=C(Cn1nc2c(cc1=O)CCCCC2)Nc1ccccc1	-
O=C(NC[C@H]1C[C@@H]2CCN1C[C@@H]2CN1C[C@@H]2C[C@H](C1)c1cccc(=O)n1C2)c1ccc(C(F)(F)F)cc1	-
COc1ccc(C2Cn3nnc(C(=O)NCc4cccc(C(F)(F)F)c4)c3CO2)cc1 (stereo unspecified)	-
CCC(=O)N1CCN(c2nc3c(s2)CC(C(=O)Nc2cccc(C)c2C)CC3)CC1 (stereo unspecified)	4µM
CCc1cc(=O)n(CC(=O)Nc2ccc(N(C)C)cc2)c(-c2ccccc2)n1	-
Cc1ccc(Cl)cc1N1CCN(c2ncnc3onc(-c4ccc(F)cc4)c23)CC1	-
CN(C)c1ccc(CN2CCC3(C2)C(=O)Nc2ccccc23)cc1 (stereo unspecified)	-
C[C@@H]1CN(C(=O)c2coc(COc3cccc(F)c3)n2)C[C@H](C)O1	-
COCCOCC(=O)N1CC(Oc2cccc(-c3nc(C)no3)c2)C1	-[5.79 µM]
COc1cccc(C(=O)N2CCC(N3C[C@H](O)C[C@H]3C(=O)N3CCN(c4ncccn4)CC3)CC2)c1	-
